Dicer processing = inhibitors of Dicer pre-microRNA processing, primary screen, biochemical, cat-ELCCA, chemiluminescence; Endoribonuclease Dicer (Homo sapiens), Q9UPY3; cat-ELCCA pre-miR-21 Dicer processing; stronger effect = higher value; AID 1347074, 2019; z-score at 25 µM; 47,000 compounds, 6% hits; in the data active = z-score above about 3, passing the limit was not always enough;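 note: higher signal means more uncleaved substrate so more Dicer inhibition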
Target sequence (Q9UPY3 whole entry, looked up): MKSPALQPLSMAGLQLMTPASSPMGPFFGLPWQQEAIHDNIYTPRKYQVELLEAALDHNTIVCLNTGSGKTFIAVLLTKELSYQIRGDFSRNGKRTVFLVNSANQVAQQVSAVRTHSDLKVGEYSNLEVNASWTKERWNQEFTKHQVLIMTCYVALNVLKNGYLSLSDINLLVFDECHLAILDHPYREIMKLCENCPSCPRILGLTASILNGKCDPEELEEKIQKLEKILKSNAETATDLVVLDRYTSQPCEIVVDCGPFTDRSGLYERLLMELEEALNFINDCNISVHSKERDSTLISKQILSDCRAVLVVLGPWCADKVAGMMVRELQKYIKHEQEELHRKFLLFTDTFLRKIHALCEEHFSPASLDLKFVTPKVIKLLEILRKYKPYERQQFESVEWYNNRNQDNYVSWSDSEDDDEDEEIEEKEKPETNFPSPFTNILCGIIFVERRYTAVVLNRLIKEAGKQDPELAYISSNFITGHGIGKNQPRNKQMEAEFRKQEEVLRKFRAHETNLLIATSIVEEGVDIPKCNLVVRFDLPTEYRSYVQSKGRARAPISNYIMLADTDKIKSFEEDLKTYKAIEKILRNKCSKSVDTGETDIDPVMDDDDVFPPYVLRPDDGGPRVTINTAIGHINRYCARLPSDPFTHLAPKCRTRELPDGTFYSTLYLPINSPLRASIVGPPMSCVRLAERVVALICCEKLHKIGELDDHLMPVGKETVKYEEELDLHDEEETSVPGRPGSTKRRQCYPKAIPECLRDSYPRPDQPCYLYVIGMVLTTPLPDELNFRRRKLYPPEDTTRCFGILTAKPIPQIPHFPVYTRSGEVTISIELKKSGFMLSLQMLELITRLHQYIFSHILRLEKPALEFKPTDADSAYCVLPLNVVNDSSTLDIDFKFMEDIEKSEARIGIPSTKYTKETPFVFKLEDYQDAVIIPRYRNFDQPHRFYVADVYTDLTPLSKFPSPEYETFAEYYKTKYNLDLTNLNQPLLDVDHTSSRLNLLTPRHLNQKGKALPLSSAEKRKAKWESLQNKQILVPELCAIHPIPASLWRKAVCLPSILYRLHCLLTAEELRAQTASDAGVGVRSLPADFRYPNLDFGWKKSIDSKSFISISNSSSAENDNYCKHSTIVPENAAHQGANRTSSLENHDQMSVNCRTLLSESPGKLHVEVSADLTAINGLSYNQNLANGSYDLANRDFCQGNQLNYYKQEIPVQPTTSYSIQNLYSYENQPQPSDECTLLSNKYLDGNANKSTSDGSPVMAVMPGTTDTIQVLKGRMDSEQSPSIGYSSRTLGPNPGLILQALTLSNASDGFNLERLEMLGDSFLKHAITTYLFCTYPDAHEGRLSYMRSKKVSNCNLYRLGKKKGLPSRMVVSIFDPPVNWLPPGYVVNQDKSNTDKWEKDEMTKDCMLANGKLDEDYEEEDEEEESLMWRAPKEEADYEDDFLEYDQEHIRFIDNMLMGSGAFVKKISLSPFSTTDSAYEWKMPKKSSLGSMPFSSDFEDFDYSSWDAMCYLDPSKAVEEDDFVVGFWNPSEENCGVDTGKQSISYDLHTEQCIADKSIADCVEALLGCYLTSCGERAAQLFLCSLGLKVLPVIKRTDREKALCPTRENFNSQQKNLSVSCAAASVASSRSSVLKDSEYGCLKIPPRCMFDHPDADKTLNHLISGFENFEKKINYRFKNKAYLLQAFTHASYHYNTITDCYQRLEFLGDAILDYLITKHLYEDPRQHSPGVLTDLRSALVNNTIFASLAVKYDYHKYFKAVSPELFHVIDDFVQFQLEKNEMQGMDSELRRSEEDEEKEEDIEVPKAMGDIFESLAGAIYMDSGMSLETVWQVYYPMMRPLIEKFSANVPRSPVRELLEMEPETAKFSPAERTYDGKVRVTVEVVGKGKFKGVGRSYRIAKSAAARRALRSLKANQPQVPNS
Numbers stand for hits; 0 = inactive. Shown is part of a subset that was picked to be rich in hits.

SMILES | Dicer processing
COc1cccc(C2CC(c3ccc(Cl)cc3)Nc3nc(N)nn32)c1 (centres undefined) | 0
Cc1nn2c(c1-c1ccc(F)cc1)N=C(c1ccco1)CC2c1ccco1 (centres undefined) | 0
NC(=O)c1c(C(F)(F)F)cc[nH]c1=O | 0
CSc1nc2ccccc2c(=O)n1CC(=O)C(C)(C)C | 0
CCOC(=O)c1cc2cc(OCC)ccc2[nH]1 | 0
COc1ccc2nc(C)cc(Nc3ccc(Cl)cc3)c2c1 | 3.06
CCOC(=O)c1nn(-c2ccccc2Cl)cc(Sc2ccc(Cl)cc2)c1=O | 0
O=C1CC(c2ccccc2)CC(=O)N1c1ccc(Oc2ccc(Cl)cc2)cc1 | 0
COc1ccc(-c2nnc(SCc3cccc(Cl)c3)o2)c(OC)c1 | 0
O=C1C=C(NC2Cc3ccccc3C2)CC(c2cccc(Cl)c2)C1 (centres undefined) | 0
Cn1[nH]c(=O)c2cc(Cl)c(Cl)cc2c1=O | 0
C=CCOc1ccc(C2C3CCCc4ccccc4C3=NN2C)cc1 (centres undefined) | 0
CCOc1ccc(NC(=S)NC(Cc2ccccc2)c2ccccc2)cc1 (centres undefined) | 0
Cc1ccc(S(=O)(=O)NNC(=S)Nc2cc(C(F)(F)F)cc(C(F)(F)F)c2)cc1 | 3.7
Nc1ccc(Cl)cc1-c1nc2ccccc2[nH]1 | 0
CSc1ccc(C2Nc3ccc(C)cc3-c3cc(C)nn32)cc1 (centres undefined) | 0
CCSc1nnc2c(n1)OC(c1ccc(O)cc1)Nc1ccccc1-2 (centres undefined) | 0
O=C(Oc1cccc2cccnc12)c1ccco1 | 0
CCOC(=O)C12C(=O)OC(C)(C)C1C2(CC)C(=O)c1ccc(F)cc1 (centres undefined) | 0
COC(=O)c1sc(N2C(=O)c3oc4ccccc4c(=O)c3C2c2ccc(C(C)C)cc2)nc1C (centres undefined) | 0
COc1cc(C)nc(-n2nc(C)cc2OC)n1 | 0
O=c1cc(-c2ccc(O)c(O)c2)oc2cc(O)cc(O)c12 | 12
Cc1c(C)c(C)c(CSC(=N)N)c(C)c1C | 0
CCOC(=O)c1ccc2nc3c(nc2c1)C(O)=C3O | 0
Cc1cc(-c2ccccc2)nc2oc3c(c12)NC(=O)CN(c1ccc(F)cc1)C3=O | 0
SMILES | Dicer processing
Cc1[nH][nH]c(=O)c1C(c1ccc(OCc2ccc(F)cc2)cc1)c1c(C)[nH][nH]c1=O | 0
Cc1ccc(Oc2ncccc2N)c2c1CCC2 | 0
Cc1nn(Cc2nnc(SCc3cccc(C(F)(F)F)c3)o2)c(C)c1Br | 0
O=C1SCCC1NC(=O)C1c2ccccc2Oc2ccccc21 (centres undefined) | 0
Cc1csc(-c2c(Cl)cc(C(F)(F)F)cc2Cl)n1 | 0
CC1=CC(C)(C)N(C(=O)NC2CCCCC2)c2cc(C)ccc21 | 0
Cc1ccc(S(=O)(=O)O/N=C(\N)CC(=O)Nc2ccc(F)cc2F)cc1 | 0
Cc1cc(C)c2c(c1)-c1cc(C)nn1C(c1cccs1)N2 (centres undefined) | 0
COc1ccc(S(=O)(=O)N2CCN(c3ccc(Cl)cc3)CC2)cc1 | 0
CCOC(=O)N1CCC(NC(=O)c2cc(C)cc(C)c2)CC1 | 0
O=C1/C(=C\c2cccc3ccccc23)SC(=S)N1CCc1ccc(Cl)cc1 | 0
O=C(Nc1ccc2c(c1)OCO2)c1cnn2c1NC(c1ccco1)CC2C(F)(F)F (centres undefined) | 5
CCOC(=S)SCc1cc(F)cc2c1OCOC2 | 0
Cc1ccc(Cl)cc1N1C(=O)c2ccncc2C1=O | 3.4
Cc1ccc(-c2cc(NC3=CC(=O)CC(C)(C)C3)n[nH]2)cc1 | 3.7
O=c1[nH]c(=O)n([C@H]2CC(O)[C@@H](CO)O2)cc1Br (some centres undefined) | 0
CCNc1nc(NCC)nc(Oc2ccc(=O)[nH]n2)n1 | 0
O=C(Nc1c(C(=O)c2ccccc2)oc2ccccc12)c1ccccc1F | 0
CN1c2ccccc2C(=O)C(=C2SCCCS2)S1(=O)=O | 0
OCCNc1ncnc2c1c(-c1ccccc1)c(-c1ccccc1)n2Cc1ccco1 | 5.89
O=C(c1ccc(Cl)cc1)c1cnc(-c2ccccc2)s1 | 0
CCOc1ccc2nc(SCc3c(F)c(F)c(F)c(F)c3F)[nH]c2c1 | 0
CCN(C(=O)c1ccc(C(F)(F)F)cc1)c1cccc2ccccc12 | 0
CCOC(=O)C1=C(O)CCN(C)C1 | 13.6
C=CCN1Cc2ccc(C(=O)O)cc2C1 | 3.2
SMILES | Dicer processing
O=S(=O)(Nc1ncccn1)c1ccc(C(F)(F)F)cc1Cl | 3
CNC(=S)N/N=C(\C)c1ccccc1 | 0
CCC(Nc1n[nH]c(=O)[nH]c1=O)C(=O)OC (centres undefined) | 3.2
Cc1ccc(C2CC(=O)C3=C(C2)Nc2ccccc2NC3c2ccc3c(c2)OCO3)cc1 (centres undefined) | 0
C[C@](Cc1ccc(O)c(O)c1)(NN)C(=O)O | 0
CCOc1ccc(/C(O)=C2/C(=O)C(=O)N(CCN(C)C)C23C(=O)N(C)c2ccccc23)cc1 (centres undefined) | 0
Cc1ccc(C)c(S(=O)(=O)N(C(=O)c2cccnc2)c2ccc3oc(=O)sc3c2)c1 | 0
O=C(Nc1cccnc1)N1CCC(Cc2cccc(Oc3ccc(C(F)(F)F)cn3)c2)CC1 | 0
ON(Cc1cccc(C(F)(F)F)c1)Cc1cccc(C(F)(F)F)c1 | 0
O=C1OC(c2ccccc2)(c2ccccc2)c2ccccc21 | 0
FC(F)(F)c1ccc(Cl)c(Nc2ncnc(-n3cccc3)n2)c1 | 0
COc1ccc(CN2CCN(Cc3ccc4c(c3)OCO4)CC2)cc1 | 0
CC(C)n1cc(-c2noc(-c3cccs3)n2)c(=O)n(Cc2ccccc2)c1=O | 3.1
CN(C)CCOC(c1ccccc1)c1ccccc1 | 0
O=C1SC(Nc2cccc(Br)c2)C(=O)N1c1ccccc1 (centres undefined) | 0
N#Cc1cccnc1S(=O)(=O)CCOC(=O)c1cccc(Cl)c1 | 0
C=CCOC(=O)COc1ccc2c(c1)oc(=O)c1ccccc12 | 0
O=C1CC(c2ccccc2)CC(=O)N1c1ccc(N2CCOCC2)cc1 | 0
Cc1cccc(NC(=O)C(C(F)(F)F)C(F)(F)F)c1 | 0
Oc1ccccc1-c1ccnc2cc(-c3ccccc3)nn12 | 4.4
Cc1ccc(C)n1-c1ncccc1Oc1cnn(Cc2ccccc2)c(=O)c1Cl | 0
Brc1cn[nH]c1/C=N/Nc1nc(-c2ccccc2)cs1 | 3.17
CC1(C)CC(=O)C=C(Nc2ccc(F)cc2)C1 | 0
FC(F)(F)c1cc(NC(=S)N/N=C/c2c(-c3ccc(Cl)cc3)[nH]c3ccccc23)cc(C(F)(F)F)c1 | 0
O=C(O)c1cccc2cccc(C(=O)O)c12 | 3.9
SMILES | Dicer processing
Cc1c2c(=O)n(-c3nc4ccccc4s3)nc-2cc(O)n1CCCN1CCOCC1 | 0
O=S(=O)(c1ccccc1)N1N=C(c2ccccc2)CC1c1ccccc1F (centres undefined) | 0
CCSCCOC(=O)C1=C(C)NC2=C(C(=O)CC(C)(C)C2)C1c1ccc(SC)cc1 (centres undefined) | 0
CCSCCOC(=O)C1=C(C)NC2=C(C(=O)CC(c3cccs3)C2)C1c1ccc2c(c1)OCO2 (centres undefined) | 0
CC(=O)N/C(=C\c1ccc(OC(F)F)cc1)C(=O)O | 0
COc1cc(C)nc(N(CCO)CCO)n1 | 5.89
CN1CCN(C2=Nc3cc(Cl)ccc3Nc3ccccc32)CC1 | 0
Cn1c(=O)n(C)c2cc(S(=O)(=O)Nc3ccccc3O)ccc21 | 0
O=C(OCc1nc2ccccc2s1)c1ccc([N+](=O)[O-])o1 | 0
COc1ccc(O)c(C2=NN3C(C2)c2cc(Br)ccc2OC3c2cccnc2)c1 (centres undefined) | 0
Cc1ccc(-c2cc3nccc(-c4cc(C)ccc4O)n3n2)cc1 | 0
Cc1noc(/C=C/c2ccc(OCc3ccsc3C#N)cc2)c1[N+](=O)[O-] | 0
CCC1CSC(Nc2c(C)cccc2C)=N1 (centres undefined) | 0
CCCCNC(=O)Oc1ccc2sc(=O)oc2c1 | 0
CCN(CC)c1ccc(C2CC(=O)C3=C(C2)Nc2ccccc2NC3c2ccco2)cc1 (centres undefined) | 8.17

Compound activity as filed in PubChem.
